From PubChem
Compounds with a hit are over-represented: about 0.98% of the library has one in this group of screens.
LANA-H2B inh = blockers of LANA interaction with H2A/H2B – biochemical, FP readout, HTS, primary screen. Protein LANA1 (Human herpesvirus 8 type P (isolate GK18)), Q9QR71. inhibition, % (concentration not given with the values). cell-free LANA-H2A/H2B peptide, fluorescence polarization. hit rate 0.6% among 320,000. AID 2629, 2010; in the data active = inhibition mostly above about 10%, no sharp cut-off; inactive = mostly below about 6.7%
RTF Ca sens act = cardiac RTF calcium sensitivity activators, primary screen, biochemical, IANBD-TnC fluorescence, EC20 calcium; Troponin I, cardiac muscle (Homo sapiens) + Troponin T, cardiac muscle (Homo sapiens) + …; activation, % at 7.2 µM; IANBD-labeled TnC RTF fluorescence at EC20 calcium; 0% EC20 calcium, 100% full calcium; hit rate 0.24% among 340,000;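 active = activation above the mean over all tested compounds plus 3 SD, cut at about 30% in these data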;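 note: rise in fluorescence read as greater calcium sensitivity of cardiac thin filaments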
Cardiac RTF inh = cardiac RTF calcium sensitivity inhibitors, primary screen, biochemical, IANBD-TnC fluorescence, EC70 calcium | Troponin I, cardiac muscle (Homo sapiens) + Troponin T, cardiac muscle (Homo sapiens) + … | IANBD-labeled cardiac RTF, Ca2+ fluorescence | inhibition, % at 7.15 µM | hit rate 0.12% among 340,000;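 active = inhibition above the mean inhibition of all tested compounds plus 3 SD, cut at about 17% in these data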;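 note: assay run at fixed EC70 calcium of 1.6 mM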
Keap1 Nrf2 FP = Keap1-Nrf2 protein-protein interaction inhibitors, primary screen, biochemical, fluorescence polarization, single point; AID 504523, 2011; hit rate 0.15% among 340,000; inhibition, % at 9.4 µM; Keap1 Kelch-Nrf2 peptide fluorescence polarization, 1536-well; in the data active = inhibition above about 12%;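 note: human Keap1 Kelch domain with fluorescein labeled Nrf2 9mer peptide probe; higher means more block of Keap1 binding to Nrf2 peptide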
Target sequence (Q14145 whole entry, looked up, the tested form may be a part): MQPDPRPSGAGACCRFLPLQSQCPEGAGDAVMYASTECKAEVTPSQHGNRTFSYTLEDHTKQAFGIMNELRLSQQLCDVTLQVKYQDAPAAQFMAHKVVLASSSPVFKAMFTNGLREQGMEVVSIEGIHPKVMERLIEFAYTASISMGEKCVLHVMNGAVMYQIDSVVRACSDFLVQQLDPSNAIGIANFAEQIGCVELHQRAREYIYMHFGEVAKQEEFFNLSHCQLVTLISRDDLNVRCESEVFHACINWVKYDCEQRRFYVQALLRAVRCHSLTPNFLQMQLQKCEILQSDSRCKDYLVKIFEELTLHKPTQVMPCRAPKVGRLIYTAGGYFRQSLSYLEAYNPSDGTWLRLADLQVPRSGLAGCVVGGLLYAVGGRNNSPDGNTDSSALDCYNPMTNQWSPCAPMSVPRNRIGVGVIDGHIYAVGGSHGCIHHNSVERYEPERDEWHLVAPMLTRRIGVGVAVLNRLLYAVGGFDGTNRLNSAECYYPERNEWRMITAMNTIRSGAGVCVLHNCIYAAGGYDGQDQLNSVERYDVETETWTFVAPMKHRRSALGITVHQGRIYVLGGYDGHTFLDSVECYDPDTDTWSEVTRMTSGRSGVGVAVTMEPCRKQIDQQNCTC
LANA DNA inh = inhibitors of KSHV C-LANA binding to DNA, primary screen, biochemical, fluorescence polarization, FAM-LBS DNA, MBP-C-LANA, single point; Kaposi's sarcoma herpesvirus LANA C-terminal domain (residues 932-1162) DNA binding; inhibition, % at 9 µM; hit rate 0.078% among 340,000;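 active = highest replicate inhibition at or above 60% at 9 µM, even if other replicates fall short; inactive = all replicates below 60% inhibition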
Keap1 TSA = Keap1 Kelch domain binders by thermal stabilisation, dose response, biophysical, thermal shift, RT-PCR instrument, cherry-pick; AID 651823, 2012; hit rate 8% among 400; shares compounds with Keap1 Nrf2 FP; delta Tm; stronger effect = higher value; max delta Tm, degrees C; in the data active = max delta Tm above about 0.48 degrees C
Dye-only ctr = Sypro Orange dye melt without protein, dose response, artefact control for Keap1-Nrf2 interaction inhibitor project, biochemical, thermal shift counterscreen, cherry-pick | shares compounds with Keap1 Nrf2 FP | Sypro Orange dye-only thermal melt, no protein, delta Tm; top dose 26 µM | delta Tm, degrees C (no concentration beside the values) | 140 tested, under 10 active | AID 651858, 2012;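 active = at highest dose tested, delta Tm positive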
Numbers stand for hits; 0 = inactive; - = no result given; + = active, no number.

SMILES	LANA-H2B inh	RTF Ca sens act	Cardiac RTF inh	Keap1 Nrf2 FP	LANA DNA inh	Keap1 TSA	others
O=C(NNc1ncnc2sccc12)c1ccc(Cl)cc1	0	-	-	27	0	0
O=C(CCN1C(=O)/C(=C/c2ccco2)SC1=S)Nc1ccc(O)cc1C(=O)O	0	0	0	12.7	62.9	0
Cc1ccc(-n2c(N)c(C#N)c(-c3ccccc3)c(C#N)c2=O)cc1	0	0	0	0	0	-
COc1ccccc1CNC(=O)c1ccccc1NS(C)(=O)=O	-	0	0	20.5	0	0
COc1ccc(Br)cc1CNCC1CCCO1 (configuration not stated)	0	0	0	35.7	0	0
CCC(=O)Nc1nnc(CSCc2ccc(F)cc2)s1	0	0	0	0	0	-
CCCCOc1ccc(/C=C2/Sc3ccccc3C2=O)cc1	0	0	0	13.0	0	0
CCOc1ccc(OCCCC(=O)N(CC)CC(=O)Nc2c(F)cccc2F)cc1	35.5	0	0	35.8	0	0	Dye-only ctr=0
CCCN1CNC(=S)N(c2cc(C)ccc2C)C1	0	0	0	13	0	0
CCOCc1c(C(=O)Nc2ccc(OC)nc2)oc2ccccc12	0	0	0	0	0	-
COc1cccc(/C=C/C(=O)OCC(=O)NC(=O)NC2CCCC2)c1	0	0	0	35.6	0	0	Dye-only ctr=0
CCOc1ccc(NC(=S)NC(=O)/C=C/c2ccco2)cc1	0	0	0	0	0	-
N#CC1=C(N)Oc2ccc3ccc(O)cc3c2C1c1ccsc1 (configuration not stated)	-	98.9	0	17.2	86.6	0
CCN1CCN(CCCNC(=O)CCC(=O)N2CCOc3ccccc32)CC1	0	0	0	0	0	-
COc1cc(NS(=O)(=O)c2ccc(NC(=S)NC(=O)/C=C/c3ccco3)cc2)ncn1	-	0	0	16.5	0	0.83
COc1ccc(Cl)cc1NC(=O)COC(=O)C1=NNC(=O)CC1	0	0	0	0	0	-
Cc1ccc2oc(=O)c3cnn(CC(=O)NCCN(C)C)c3c2c1	0	0	0	0	0	-
Brc1ccc(-c2nnc(Cc3ccccc3)o2)cc1	0	-	-	-	-	-
Cc1nc(NS(=O)(=O)c2ccccc2)sc1NC(=O)OCCN(C)C	0	0	0	27.1	0	0
Cc1cc[n+](-c2[nH]c(=O)sc2/C=N/N=C(\[O-])c2ccccc2)cc1C	-	55.0	0	42.7	61.9	0
COc1cccc2c1C(=O)c1c(O)c3c(c(O)c1C2=O)CC(O)(C(C)=O)CC3OC1CC(N(C)C)C(O)C(C)O1 (configuration not stated)	-	190.0	0	+	117.3	0
O=[N+]([O-])/C=C1\C=CC=CN1Cc1ccc(Cl)cc1	0	0	0	0	0	-
CSCCC(NC(=O)CCNC(=O)c1ccccc1Cl)c1nc2ccccc2[nH]1 (configuration not stated)	0	0	0	0	0	-
Cc1cc(=O)c2c([nH]1)c(C)cc1[nH]c(C)c(C)c12	0	0	0	24.7	0	0	Dye-only ctr=0
O=C(COC(=O)/C=C/c1cccc(Cl)c1)NC1CC1	19.0	0	0	23.6	0	0	Dye-only ctr=0
SMILES	LANA-H2B inh	RTF Ca sens act	Cardiac RTF inh	Keap1 Nrf2 FP	LANA DNA inh	Keap1 TSA	others
NC(=O)C1CCN(c2ccc3c(c2)S(=O)(=O)c2ccccc2C3=O)CC1	0	0	0	0	0	-
O=[N+]([O-])c1cc(C(F)(F)F)ccc1NC1CCN(Cc2ccccc2)CC1	0	-	-	43.2	0	0	Dye-only ctr=0
CCSc1ncc(Cl)c(C(=O)Nc2ccccc2OC)n1	0	0	0	22.9	0	0
Cc1ccc(-c2nc3sc(C#N)c(N)n3c(=O)c2C#N)cc1	0	0	0	14	0	0
O=c1cc(-c2ccccc2Cl)oc2cccc(O)c12	0	0	0	0	0	-
CCOC(=O)c1c(C)[nH]c(C(=O)COC(=O)c2cccnc2Cl)c1C	0	0	0	24.9	0	0	Dye-only ctr=0
O=C1CCCC2=C1CC(C(=O)OCc1ccccc1)C(=O)N2Cc1ccccc1 (configuration not stated)	-	0	0	0	0	-
O=C(CSc1nc(=O)n(CCCN2CCOCC2)c2c1CCCC2)Nc1ccc(Cl)cc1	0	0	0	0	0	-
CC[C@@](C)(NS(=O)(=O)OCC(Cl)(Cl)Cl)c1ccccc1	0	0	0	0	0	-
CCCc1cc(NC(=O)COC(=O)c2nccnc2N)n(-c2ccccc2)n1	0	0	0	57	0	0
Cc1ccc2oc(=O)c3cnn(CC(=O)NCCC(C)C)c3c2c1	0	0	0	31.0	0	0	Dye-only ctr=0
CCCCN(C(=O)CC1CCCCC1)c1c(N)n(CC(C)C)c(=O)[nH]c1=O	71	0	0	50	-	0
COc1ccc(S(=O)(=O)N2CCCCC2)cc1NC(=O)Cc1cccs1	0	0	0	0	0	-
O=[N+]([O-])c1cc(/C=N/Nc2nc3ccccc3[nH]2)c(O)cc1O	0	-	-	-	-	-
COc1ccc(C2c3ccc4ccccc4c3Oc3ncn(CCN(C)C)c(=N)c32)cc1 (configuration not stated)	0	0	0	0	0	-
COc1ccc(Cl)cc1C(=O)OCC(=O)NC(=O)c1cccn1C	0	0	0	0	0	-
CCN(CC)c1ccc(C2Nc3cccc4cccc(c34)N2)cc1	0	0	0	26	0	0
Cc1ccccc1-c1nnc(SCC(=O)Nc2ccc3c(c2)OCCO3)n1N	0	0	0	0	0	-
CN(C)CCN(C)Cc1c2ccccc2c(CN(C)CCN(C)C)c2ccccc12	0	0	0	19	0	0	Dye-only ctr=0
Cc1cc(F)ccc1NS(=O)(=O)c1c(C(=O)N2CCOCC2)c(C)n(C)c1C	0	0	0	0	0	-
Cc1ccccc1OCCC(=O)N1CCN(S(=O)(=O)c2ccc(Br)cc2)CC1	-	0	0	0	0	-
CCN(CC(=O)Nc1c(F)cccc1F)C(=O)CCCOc1ccccc1	-	0	0	0	0	-
CC(OC(=O)C1COc2ccccc2O1)C(=O)N(C)c1ccccc1 (configuration not stated)	0	0	0	0	0	-
O=C(CCCCl)NC(=S)Nc1ccc(N2CCOCC2)cc1	0	-	-	32.8	0	0	Dye-only ctr=0
CCOc1ccc(NC(=O)COC(=O)CCN2C(=O)C3CC=CCC3C2=O)cc1OCC (configuration not stated)	40	0	0	45	0	0
Brc1ccc(CNCC2CCCO2)cc1 (configuration not stated)	0	0	0	0	0	-
O=C(CSc1cccc[n+]1[O-])Nc1ccccc1C(F)(F)F	0	0	0	0	0	-
